In PubChem BioAssay AID880 (National Center for Advancing Translational Sciences (NCATS), 2007):
The whole screen tested about 230,000 compounds, of which about 1,000 (0.43%) were called active. Many of the other results were omitted from the sample, so actives are more common in it than they were. Values without a mark were called inactive. Calls follow the shape of the dose curve; as a rule, active = well fitted inhibition curve with a large enough effect (not every such curve was filed as active); inactive = no such curve, though single readings can be large or run the other way.

molecular target: Guanine nucleotide-binding protein G(i) subunit alpha-1 (Homo sapiens) (UniProt P63096); assay: qHTS Assay for Inhibitors of RGS12 GoLoco Motif Activity (Red Fluorophore); conditions: Gai1:RGS12 GoLoco peptide FP, rhodamine, 10 min; series mostly up to 61.6 µM; activity, negative = inhibition: at the top concentration; also: nearly all actives have a fitted effect of over 30% in size
Sequence (P63096 whole entry, looked up): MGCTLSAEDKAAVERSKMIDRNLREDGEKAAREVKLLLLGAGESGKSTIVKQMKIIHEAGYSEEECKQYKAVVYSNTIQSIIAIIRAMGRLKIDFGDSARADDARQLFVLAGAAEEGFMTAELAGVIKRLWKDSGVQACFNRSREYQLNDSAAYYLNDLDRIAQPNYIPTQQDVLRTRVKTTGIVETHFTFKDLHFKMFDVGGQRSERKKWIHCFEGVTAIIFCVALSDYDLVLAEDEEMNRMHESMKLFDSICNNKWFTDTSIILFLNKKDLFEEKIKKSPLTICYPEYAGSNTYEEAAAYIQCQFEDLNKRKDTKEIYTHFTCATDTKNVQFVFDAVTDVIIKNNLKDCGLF
% is scaled to controls: 0 for no effect and ±100 for the full control effect; potency is read from the fitted curve at half-maximal effect.

SMILES	activity, negative = inhibition	Potency
O=C(NCc1ccco1)O[C@@H]1C(=O)c2cc(Br)ccc2O[C@H]1c1ccc2c(c1)OCO2	-2.95%	–
CCOC(=O)c1ccc(NC(=O)CSc2ncccn2)cc1	–	2.82 µM (active)
Cc1ccc2c(CC(=O)NCc3cccs3)coc2c1	-4.74%	–
C=C(C(C)=O)C(O)c1ccc([N+](=O)[O-])cc1 (centres undefined)	-2.53%	–
CC1(C)C2CCC1(C)C(OC(=O)c1ccc(O)cc1)C2 (centres undefined)	3.31%	–
CC(=O)Nc1ccc(NC(=O)COc2ccc(S(=O)(=O)NC(C)c3ccccc3)cc2)cc1 (centres undefined)	4.88%	–
C[N+](C)(C)CCNC(=O)c1c(O)c2c([nH]c1=O)CCCC2	–	1.12 µM (active)
O=C(OCc1ccccc1)c1ccc(O)cc1	9.09%	–
CC(O)COc1ccccc1 (centres undefined)	3.23%	–
CCOC(=O)C1=NO[C@@]2(C=C(Br)C(=O)[C@H]3O[C@H]32)C1	-2.47%	–
CCCCNC(=O)Nc1c(C)cc(SC#N)cc1C	4.69%	–
CC(O)[C@@H](N)C(=O)O (some centres undefined)	0.527%	–
CCn1c(=O)c2cc(C(=O)Nc3cccc(C(C)=O)c3)sc2c2ccccc21	-2.18%	–
C=CCSc1nc(N)cc(=O)[nH]1	-8.03%	–
OCC(CO)NC1C[C@](O)(CO)[C@@H](O)[C@H](O)[C@H]1O (some centres undefined)	4.17%	–
Cc1ccc(-c2nc3ccccc3[nH]c2=O)cc1	0.424%	–
COC(=O)[C@@H]1CC2=CC(=O)CC[C@]2(C)[C@@]23O[C@@H]2C[C@@]2(C)[C@@H](CC[C@@]24CCC(=O)O4)[C@H]13	0.192%	–
c1ccc2sc(SCCSc3nc4ccccc4s3)nc2c1	2.61% [at 14.2 µM]	–
Cc1ccccc1NC(=S)Nc1cccc([N+](=O)[O-])c1	3.92%	–
N#C/C(=C/c1ccc(N2CCCCC2)o1)C(=O)NCCc1c[nH]c2ccccc12	-1.11%	–
COc1ccc(-c2nc(-c3ccccc3)oc2Nc2ccc3ccccc3c2)cc1	-5.32%	–
COc1cc(/C=N/NC(=S)Nc2cccnc2)cc(OC)c1O	4.13%	–
COc1ccc(-c2csc3nc(-c4ccccc4F)oc(=O)c23)cc1OC	49.5%	–
N#Cc1cccc(CS(=O)(=O)c2nnnn2-c2cc(C(F)(F)F)cc(C(F)(F)F)c2)c1	5.33%	–

SMILES	activity, negative = inhibition	Potency
Cc1cccc(-n2c(=O)c3c(C)c(C)sc3n(CC(N)=O)c2=O)c1	-2.7%	–
O=c1[nH]n(-c2ccc([N+](=O)[O-])cc2)c(=O)c2ccccc12	–	14.1 µM (active)
Cc1cc(C)cc(NC(=S)NCc2ccc(F)cc2)c1	10.8%	–
NC(=O)c1sc(-c2ccsc2)cc1N	-2.74%	–
Cn1nc(C(F)(F)F)cc1C(=O)O	-5.27%	–
COc1ccccc1C1CCN(C(=S)Nc2ccc(Br)cc2)CC1	3.54%	–
COC(C(=O)Nc1ccc(S(=O)(=O)Nc2ccc(C)c(C)c2)cc1)c1ccccc1 (centres undefined)	1.08%	–
CC(=O)N/N=C(\C)c1ccc(Br)cc1Br	2.4%	–
Cc1ccccc1Cn1c2ccccc2c2cnn(CC(=O)NCc3ccco3)c(=O)c21	-6.25%	–
O=C1CC(c2ccccc2)=NN1c1ccc([N+](=O)[O-])cc1	19.2%	–
O=C1CC(N2CCN(C(c3ccccc3)c3ccccc3)CC2)C(=O)N1 (centres undefined)	2.76%	–
COC(=O)/C=C\C(=O)Nc1cccc([N+](=O)[O-])c1	–	0.891 µM (active)
Cc1ccnc(Nc2nc3ccccc3s2)n1	4.81%	–
O=c1ccn([C@@H]2O[C@H](COP(=O)(O)OP(=O)(O)OP(=O)(O)O)[C@@H](O)[C@H]2O)c(=O)[nH]1	–	inactive
Cc1ccccc1CN(c1ccc(C(=O)NCC2CCCO2)cc1)S(C)(=O)=O (centres undefined)	-10.8%	–
CC(=O)[C@H](C(c1ccccc1)N1CCOCC1)N1CCOCC1 (some centres undefined)	-7.72% [at 14.2 µM]	–
Cc1ccnc(SCC(N)=O)n1	8.28%	–
COc1cccc(-c2cc(=O)c3cc(NC(=O)c4ccc(C)cc4)ccc3[nH]2)c1	4.14% [at 88.7 µM]	–
O=C(O)/C=C/c1ccc(OCCCF)cc1	4.77%	–
CC(C)CCOc1ccc(C(=O)C[N+]2(C)CCOCC2)cc1	–	3.55 µM (active)
C=C/C1=C/Cc2ccccc2[C@H](C[N+](=O)[O-])C(C(=O)OC)(C(=O)OC)C1	-0.39%	–
CC1(C)OC(=O)N2CCc3ccccc3C21C (centres undefined)	-0.247%	–
CC(C)c1cnc(NC(=O)Cc2ccccc2)s1	9.35%	–
CCOC(=O)C1CCCN(C(=O)COc2ccc(N(C)S(=O)(=O)c3ccc(C)cc3)cc2)C1 (centres undefined)	2.68%	–

SMILES	activity, negative = inhibition	Potency
CCOC(=O)c1ccc(NC(=O)Cn2cnc3cc(C)c(C)cc32)cc1	–	inactive
C/C=C(\C)C(=O)OC1C(OC(=O)C2(C)OC2C)c2cc3ccc(=O)oc3cc2OC1(C)C (centres undefined)	3.63%	–
Cc1ccccc1C(=O)Nc1ccc(N2CCCCCC2)cc1	-22.7%	–
CCCCCCn1c(SCC(=O)c2ccccc2)nc2c1c(=O)[nH]c(=O)n2C	-8.12%	–
COc1ccc(C2C(C#N)=C(N)Oc3cc(N)ccc32)cc1OC (centres undefined)	34.9%	–
Oc1ccc(CNc2ccccc2O)cc1	71.8%	–
O=C(CSc1ncnc2c1cnn2CCc1ccccc1)Nc1ccc(F)cc1	-3.51%	–
CC(=O)/C(C)=N/O	-21.5%	–
CCCCCCCC[n+]1cccc(C(=O)N2c3c(nc(N)[nH]c3=O)NC(C)C2C)c1 (centres undefined)	–	11.2 µM (active)
O=C(Nc1cccc(F)c1)N1CCC2(CC1)CCN(S(=O)(=O)c1ccccc1)CC2	8.81%	–
O=C1OCCN1C(=O)[C@H]1[C@H](c2ccc(Cl)cc2)C(c2cccc(Cl)c2)=NN1c1ccc(Br)cc1	7.07%	–
CN(C)C(=O)c1nc2ccc(Cl)cn2c1CNCc1cccc(OC(F)(F)F)c1	9.02%	–
O=C(CSc1nc(-c2ccccc2)cs1)Nc1cccc([N+](=O)[O-])c1	22.5%	–
COc1ccc(-c2c(C)cc3oc(=O)cc(-c4ccccc4)c3c2C)cc1C=O	-5.78% [at 88.7 µM]	–
CC(=O)Nc1cccc([N+](=O)[O-])c1	4.48%	–
O=c1[nH]c2cccnc2n1-c1ccc([N+](=O)[O-])cc1	1.5%	–
COc1cc(C(=O)NCc2ccc3c(c2)cc(C)n3C)cc(OC)c1OC	–	inactive
CCOC(=O)c1cnc2[nH]c3ccccc3n2c1=O	10.1%	–
O=C1C=CC(=O)N1c1ccc(N2CCCCC2)cc1	–	5.01 µM (active)
COC(=O)c1ccccc1NC(=S)NC(=O)c1ccccc1F	8.73%	–
OC[C@H]1O[C@@H](n2cnc3c(NC4CCCC4)ncnc32)[C@H](O)[C@H]1O	9.13%	–
O=P(O)(O)C(O)c1ccc2ccccc2c1 (centres undefined)	-0.516%	–
CC(C)=CCC[C@]1(C)[C@@H](CC=C(C)C)C[C@@]2(CC=C(C)C)C(=O)[C@]1(C(=O)C(C)C)C(=O)C(CC=C(C)C)=C2O	6.25%	–
COc1ccc(/C=C/C2=CC(C)(C)NC(=S)N2)c(OC)c1	16%	–

SMILES	activity, negative = inhibition	Potency
CN(C)C(=O)c1coc2nc3ccccc3nc12	7.19%	–
CC(=O)N(CC(O)CO)c1c(I)c(C(=O)NCC(O)CO)c(I)c(C(=O)NCC(O)CO)c1I (centres undefined)	9.65%	–
COc1cccc([C@@H]2Oc3ccc(Br)cc3C(=O)[C@H]2OC(=O)NCCc2ccc(OC)c(OC)c2)c1	4.12%	–
CC1(C)CC(=O)C=C(N2CCCC2)C1	-22.1%	–
Nc1ccc2nc3c(=O)[nH]c(=S)[nH]c3nc2c1	–	14.1 µM (active)
CC(=O)OC1C([N+]2(C)CCCCC2)C[C@H]2C3CC[C@H]4C[C@H](OC(C)=O)C([N+]5(C)CCCCC5)CC4(C)C3CCC12C (some centres undefined)	4.19%	–
O=C(Nc1ccc(N2CCOCC2)cc1)c1ccc(-c2ccccc2[N+](=O)[O-])o1	7.4%	–
Cc1cc(C(=O)NNC(=S)Nc2ccccc2C)cs1	-2.37%	–
O=C(C/C(=N\NC(=O)c1ccccc1Br)C(F)(F)F)c1cccs1	2.99%	–
CCc1ccc(-n2c(SCc3cc(=O)n4cc(Br)ccc4n3)nc3[nH]ncc3c2=O)cc1	9%	–
Cc1ccc(NC2=C(Cl)C(=O)OC2OC(=O)c2ccccc2C)cc1 (centres undefined)	1.58%	–
CCOC(=O)C1(CC2CCCCO2)CCN(Cc2nc(-c3cccs3)oc2C)CC1 (centres undefined)	7.2%	–
CC(C)(C)NC(=O)c1ccc(Cn2cc(C(F)(F)F)ccc2=O)cc1	-0.997%	–
COc1ccc2c(c1)C(=C(C#N)C#N)C(=O)N2CCc1ccccc1	2.09%	–
COc1ccc(CC(=O)N2N=C(C)CC2(O)C(F)(F)F)cc1 (centres undefined)	-1.6%	–
COc1ccc(-c2nc(CS(=O)CC(=O)NCc3ccccn3)c(C)o2)cc1 (centres undefined)	–	14.1 µM (active)
CCOC(=O)/C(C#N)=C/c1ccc(N2CCCCC2)cc1	17.3%	–
O=C1NC(c2ccc(-c3ccccc3[N+](=O)[O-])o2)C(C(=O)c2ccc(Cl)cc2)C(O)(C(F)(F)F)N1 (centres undefined)	2.26%	–
O=[N+]([O-])c1cc(S(=O)(=O)CCCN2CCOCC2)ccc1F	9.83%	–
COc1ccc2c(-c3ccccc3)cc(SCC(=O)N(C)C3CCS(=O)(=O)C3)nc2c1 (centres undefined)	-0.0537%	–
Cc1cccc(Br)c1	0.712%	–
NC1CCN(O)C1=O (centres undefined)	7.53%	–
